Assay results as given in publication PMC7819943, “Rice protein-binding microarrays: a tool to detect cis-acting elements near promoter regions in rice”.
In all, about 68,000 sequences were measured (“fluorescence intensity (a.u.)”: median about 9,100, highest 2% from about 16,000 on). Only a selection was taken, and the highest values are over-represented in it overall.

Molecular target: OsWRKY34 (Oryza sativa, UniProt Q0JBA9 1-250)
Assay: protein-binding microarray (RPBM); PBS, 2% BSA, 51.3 ng/ul salmon testes DNA, 50 uM zinc acetate, 200 nM TF, 25 C, 1 h; high values mean tight binding
Conditions: protein: recombinant; tags: N-terminal polyhistidine and DsRed monomer fusion (pET32a); label: CyDye5-dUTP incorporated in the synthesized complementary strand; 3' TTTTT single-stranded linker to array surface; dsDNA, one strand shown
Method in brief: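 Transcription factors, each fused N-terminally to a polyhistidine tag and DsRed, were expressed in E. coli BL21-CodonPlus and purified on Ni–NTA. A custom Agilent array was made double-stranded by primer extension with Cy5-dUTP and blocked with 2% BSA. It was incubated with 200 nM protein in PBS, 2% BSA, salmon testes DNA and 50 µM zinc acetate at 25 °C for 1 h, then washed. The binding signal is per-feature fluorescence intensity (arbitrary units) read on an Axon 4000B scanner.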

OsWRKY34, sequence (Q0JBA9 entry or part of it): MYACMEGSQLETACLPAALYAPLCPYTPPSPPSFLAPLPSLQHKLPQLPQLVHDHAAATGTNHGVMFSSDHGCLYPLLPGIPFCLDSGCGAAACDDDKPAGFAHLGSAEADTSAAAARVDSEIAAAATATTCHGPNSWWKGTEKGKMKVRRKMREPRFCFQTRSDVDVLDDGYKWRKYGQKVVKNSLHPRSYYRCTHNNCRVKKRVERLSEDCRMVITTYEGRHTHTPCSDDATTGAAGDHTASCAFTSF

| Sequence | binding signal |
| --- | --- |
| CTGCCGCTCTGGTTCTCCAACTCTGCATACATATACCTCTCGGAGTCACCTAGTGCAG | 12000 fluorescence intensity (a.u.) |
| CGATGAGGAGGAGGAGGGGCAACAGTGTTAGGGTGGATTTCGGAGTCACCTAGTGCAG | 12100 fluorescence intensity (a.u.) |
| GAAAAGCCACTAATCTCCAACCTCGTCTACACTTCTCCAACGGAGTCACCTAGTGCAG | 8970 fluorescence intensity (a.u.) |
| AACCCATTTTCTGCTCTGCTCTTGCTTTGCTTTGCATTTCCGGAGTCACCTAGTGCAG | 14000 fluorescence intensity (a.u.) |
| TCACTTTTCATGTACAAAACATGTTGATATTGTGGTTGGTCGGAGTCACCTAGTGCAG | 8200 fluorescence intensity (a.u.) |
| AAACCAACCCCACCCAACCCACGCGAGAACCGTGGACCACCGGAGTCACCTAGTGCAG | 9500 fluorescence intensity (a.u.) |
| CTCGCCGCGTGCTCCTTTACTGCTCTCTGCTCGCGCAGGACGGAGTCACCTAGTGCAG | 9230 fluorescence intensity (a.u.) |
| AGTTTTGTTTCTTTCCTGTTCACAGTTCACCTTTGCCTTTCGGAGTCACCTAGTGCAG | 12400 fluorescence intensity (a.u.) |
| ACGAATGGTCAAACATGTGAGGAAAAGTCAACGGCGTCATCGGAGTCACCTAGTGCAG | 13400 fluorescence intensity (a.u.) |
| CGCTTACAGTCCACTCTCCACTGCGCCCGCATGAGTCATGCGGAGTCACCTAGTGCAG | 8880 fluorescence intensity (a.u.) |
| ATCCAAGCCGTCCATCTTCACCCGTCACTGTCACTCGCCACGGAGTCACCTAGTGCAG | 16900 fluorescence intensity (a.u.) |
| CGCACGGTTGTTCTCGCCATGATCCTCCTTGCCGCTGTCACGGAGTCACCTAGTGCAG | 8780 fluorescence intensity (a.u.) |
| TTGACCACCAAGCTCCTGCTTCTTGCAATCTTGATCGATACGGAGTCACCTAGTGCAG | 9170 fluorescence intensity (a.u.) |
| TTCTTCTTTTCTTTTTTTTTTGTTTTCTTCTCATTCTTCTCGGAGTCACCTAGTGCAG | 10100 fluorescence intensity (a.u.) |
| ATTTTCCTTGTTTTGATGTTTTCTGGTTGGGGAAGGGTTACGGAGTCACCTAGTGCAG | 24600 fluorescence intensity (a.u.) |
| CTTCTTAGCTTCCGTGTCATGTTTCTTTTTGTTATCTTTTCGGAGTCACCTAGTGCAG | 10800 fluorescence intensity (a.u.) |
| TGTCACATTCGTCTCCGGTCCGTACGTTGCTGTATTTTAGCGGAGTCACCTAGTGCAG | 17100 fluorescence intensity (a.u.) |
| AACAAGGGAGGGAGGGGCGGCGATCTCCATCTGGCGAGCACGGAGTCACCTAGTGCAG | 10900 fluorescence intensity (a.u.) |
| CTCTCCTCCTCCGTTCCTGACTCCACCACTCACATTCATTCGGAGTCACCTAGTGCAG | 13200 fluorescence intensity (a.u.) |
| TTCCACGGTTTTCTTTTTTCGGTTTTTATCTTTTCTTTTTCGGAGTCACCTAGTGCAG | 13200 fluorescence intensity (a.u.) |
| GCTCCTCCTCCTCTTCCCGCCTCACCGCCGCACCACCTCTCGGAGTCACCTAGTGCAG | 8550 fluorescence intensity (a.u.) |
| GGATTTTGACTTTTTACTTGCACTGTTTGACTATTCGTCTCGGAGTCACCTAGTGCAG | 18600 fluorescence intensity (a.u.) |

| Sequence | binding signal |
| --- | --- |
| GCACACCCTCGCTCTGACGACCCTGTCACGTTGAGCTACGCGGAGTCACCTAGTGCAG | 8240 fluorescence intensity (a.u.) |
| CACCGTTAATTTTTTCTCACATGTTTGACCATTCATCTTACGGAGTCACCTAGTGCAG | 14400 fluorescence intensity (a.u.) |
| ATTCCTATATTTTTCCTATGTTTTGTAATCCTCTGTTTTACGGAGTCACCTAGTGCAG | 12600 fluorescence intensity (a.u.) |
| TACTACTCCCTCCGTTTCAAAATGTTTGACACCGTTGACTCGGAGTCACCTAGTGCAG | 13100 fluorescence intensity (a.u.) |
| AGGCGGAGGAGGGGAGGCGGAAGGGGTTCGCGTCGGCGGCCGGAGTCACCTAGTGCAG | 12200 fluorescence intensity (a.u.) |
| ATTTCCCGTCCTTGTCCTAAATGAGTACTAATTTTGATTTCGGAGTCACCTAGTGCAG | 10400 fluorescence intensity (a.u.) |
| ACCACTTAATCTTTATCTTTGTTAGATTCATTACTACTATCGGAGTCACCTAGTGCAG | 8310 fluorescence intensity (a.u.) |
| TACTCCCTCCGTATTTTAATGTATGACGCCGTTGACTTTTCGGAGTCACCTAGTGCAG | 13900 fluorescence intensity (a.u.) |
| AGCAGAGATTTTTACCACGTGTCTCAACAAATAGCCACATCGGAGTCACCTAGTGCAG | 8050 fluorescence intensity (a.u.) |
| CCTCTTCTCCTTCGGTGTGTTCGTCGATGTGCTTTGCTGACGGAGTCACCTAGTGCAG | 8580 fluorescence intensity (a.u.) |
| TATATTTTCTTCTTCGTCACGATCGATGGGATTTTTATTTCGGAGTCACCTAGTGCAG | 9040 fluorescence intensity (a.u.) |
| CCTCTAAATTTTAAGATTTTTTTAATCATTTTACCATTTTCGGAGTCACCTAGTGCAG | 65200 fluorescence intensity (a.u.) |
| CTCCCTCGTCTTTCTGCTGGCCACCACCCTCCCCGTCTTCCGGAGTCACCTAGTGCAG | 12300 fluorescence intensity (a.u.) |
| ACCTGTATTTGTCATTATTTAGTGGACTCTGCTTAGTTCTCGGAGTCACCTAGTGCAG | 19300 fluorescence intensity (a.u.) |
| ATTAATTTCGCTTGCTAACACGAGTTTAATCTGCCAATTTCGGAGTCACCTAGTGCAG | 10000 fluorescence intensity (a.u.) |
| AAACTGCCAGCTTTCTGCATCTCTCCGCCCTCATGATGCGCGGAGTCACCTAGTGCAG | 9490 fluorescence intensity (a.u.) |
| TTTTTCCCTGAAGCTCCTGTGTGTCATCTCTCTTTTTCTTCGGAGTCACCTAGTGCAG | 11100 fluorescence intensity (a.u.) |
| TCATTCATATTATTTATTATTTAGTTGTTTGACTTTTTTTCGGAGTCACCTAGTGCAG | 9600 fluorescence intensity (a.u.) |
| CGCCGTTGACTTTTTCTCATATGTTTGACCATTCATCTTACGGAGTCACCTAGTGCAG | 38900 fluorescence intensity (a.u.) |
| TCATCTGCTCCAAATTAAGCATTGCATCATCTACTCTGCCCGGAGTCACCTAGTGCAG | 8390 fluorescence intensity (a.u.) |
| ATATATATATATATATATATATATATATATATGCGCAGAGCGGAGTCACCTAGTGCAG | 9140 fluorescence intensity (a.u.) |
| CAGGGTTTGGATGTGGATATGGTTTCTTCAAGGGTATTTTCGGAGTCACCTAGTGCAG | 16400 fluorescence intensity (a.u.) |
